Source: PubChem BioAssay AID485353 (National Center for Advancing Translational Sciences (NCATS), 2010)
Among all 330,000 compounds or so, about 610 (0.18%) were called active. Roughly 2% stayed inconclusive and do not appear here. This is one part of a sample in which actives are shown more often than they occur. The call rests on the fitted dose curve.

experiment: qHTS of Yeast-based Assay for SARS-CoV PLP; further: nearly all actives have a fitted effect of over 55% in size; on activity, positive = growth rescue: 0% is about no effect; conditions: S. cerevisiae expressing SARS-CoV PLpro; Potency: growth rescue; series mostly up to 32.9 µM; activity, positive = growth rescue: at the top concentration
Potency means the concentration at half of the fitted maximal effect.

SMILES	activity, positive = growth rescue	Potency
CC(C)Cc1nnc(NC(=O)CCC(=O)Nc2ccc3cn[nH]c3c2)s1	-0.296% (inactive)	–
C=CCNC(=O)/C(=C\c1cccc([N+](=O)[O-])c1)NC(=O)c1ccccc1	-8.39% (inactive)	–
CC12CCC(C(=O)N(NC(=O)c3ccccc3O)C1=O)C2(C)C (stereo unspecified)	–	2.82 µM (active)
Cc1ccc(SCC(=O)c2sc(-c3ccccc3)nc2C)cc1	–	3.55 µM (active)
Cc1ccc(S(=O)Cc2ccc(C(=O)N3CCN(C4CCCCC4)CC3)o2)cc1 (stereo unspecified)	2.29% (inactive)	–
COc1ccc(CCNC(=O)COC(=O)c2ncc(Cl)c(Cl)c2Cl)cc1OC	0.326% (inactive)	–
O=C(Nc1ccc(C(=O)O)cc1)/C(=C/c1ccc([N+](=O)[O-])cc1)NC(=O)c1ccccc1	0.0593% (inactive)	–
CCOCCCNC(=O)C(NC(=O)c1ccc(=O)[nH]c1)c1ccc(Cl)cc1 (stereo unspecified)	1.05% (inactive)	–
S=c1[nH]nc(-c2cccs2)n1/N=C/c1cn(-c2ccccc2)nc1-c1ccc(Cl)cc1	1.04% (inactive)	–
Cc1ccc(/C=N/NC(=O)C2=NNC(c3ccccc3)(c3ccccc3)C2)c(O)c1	–	3.55 µM (active)
CC(C)=C1C2CCC1C1C(=O)N(NC(=O)c3ccco3)C(=O)C21 (stereo unspecified)	–	2.82 µM (active)
S=C(NCC1COc2ccccc2O1)Nc1ccc(Br)cc1 (stereo unspecified)	1.94% (inactive)	–
COc1ccc(N(CCC#N)S(=O)(=O)c2ccc(Cl)cc2)cc1	6.74% (inactive)	–
COc1cccc(CNC(=O)CN(C)S(=O)(=O)c2ccc3c(c2)c(=O)n(C)c(=O)n3C)c1	–	3.55 µM (active)
COc1ccc(NC(=O)Nc2ccc3c(c2)C(=O)N([C@H](C)CO)C[C@H](C)[C@@H](CN(C)C(=O)Nc2ccc4c(c2)OCO4)O3)cc1	-9% (inactive)	–
CCCC[C@]12Cc3cc(OC)c(OC)cc3C(O1)C1=C(CC3(CCCCC3)OC1=O)O2	5.12% [at 6.58 µM] (inactive)	–
O=C(NC1CCN(S(=O)(=O)c2ccc(F)cc2)CC1)c1ccccc1	0.666% (inactive)	–
CC[C@]12c3[nH]c4cc(CCC(=O)N(C)C)ccc4c3CCN1C(=O)[C@@H](CC(=O)NCCCN(C)C)C[C@@H]2C(=O)N1CCN(C(=O)c2ccco2)CC1	14.8% (inactive)	–
CCn1c(=O)c(=O)n(CC)c2cc(N3CCCCC3)c(NC(=O)c3ccc(Cl)cc3)cc21	-8.37% (inactive)	–
CCc1cccc(NC(=O)COC(=O)c2cc(=O)c3ccccc3o2)c1	-5.39% (inactive)	–
O=C(CCl)N(Cc1cccc([N+](=O)[O-])c1)c1cccc(Cl)c1	-13.9% (inactive)	–
C=CCn1c(SCC(=O)NC)nnc1C12CC3CC(CC(C3)C1)C2	-2.6% (inactive)	–
CC1(c2ccc(Cl)cc2Cl)NC(=O)N(CC(=O)Nc2cccnc2Cl)C1=O (stereo unspecified)	0.863% (inactive)	–
Cc1cccc(N2O[C@H]3C=CC2CCCC3)n1	-0.669% (inactive)	–

SMILES	activity, positive = growth rescue	Potency
COC(=O)c1scc(C)c1NC(=O)CSc1ccc(Cl)cc1	–	0.708 µM (active)
CSc1nsc(SCC(=O)Nc2cc(C(=O)O)ccc2C)n1	-10.5% (inactive)	–
COc1cc(/C=N/NC(=O)c2ccoc2C)ccc1OCCN1CCCCC1	-3.16% (inactive)	–
Nc1nonc1-n1nnc(C(=O)N/N=C\c2ccncc2)c1CN1CCCCC1	1.85% (inactive)	–
COc1cc(C2C(C(=O)OCCC#N)=C(C)NC3=C2S(=O)(=O)c2ccccc23)cc(OC)c1OC (stereo unspecified)	-1.09% (inactive)	–
Cc1nc(-c2ccccc2)sc1C(=O)/C=C/N(C)C	-1.29% (inactive)	–
O=C(c1ccco1)N1CCN(CC(=O)N(C2CCCCC2)C2CCS(=O)(=O)C2)CC1 (stereo unspecified)	0.872% (inactive)	–
CN(CC(=O)NCCN1CCOCC1)S(=O)(=O)c1ccc(F)cc1	3.57% (inactive)	–
CC(C)c1c(C(=O)N/N=C/c2ccc(-c3ccccc3)cc2)nnn1-c1nonc1N	4.62% (inactive)	–
CCCN(CC1COc2ccccc2O1)C(=S)Nc1ccc(C)cc1 (stereo unspecified)	-48.5% (inactive)	–
O=C(Cn1cc(/C=N/NC(=O)c2cccc(C(F)(F)F)c2)c2ccccc21)Nc1ccc(F)cc1	1.14% (inactive)	–
CN(C(=O)COC(=O)CCCc1c[nH]c2ccccc12)c1c(N)n(Cc2ccccc2)c(=O)[nH]c1=O	2.28% [at 6.58 µM] (inactive)	–
COc1ccc(NC(=O)C(NC(C)=O)C(=O)NCc2ccccc2Cl)cc1 (stereo unspecified)	-3.2% (inactive)	–
COC(=O)c1ccc(/C=N/OCC(=O)Nc2cc(F)ccc2F)cc1	0.314% (inactive)	–
CC1CCC(NC(=O)CN(C)S(=O)(=O)c2ccc3c(c2)c(=O)n(C)c(=O)n3C)CC1 (stereo unspecified)	-0.025% (inactive)	–
CCCCNC(=O)N(O)C1N(/N=C/c2ccccc2O)C(=S)SC1(C)C (stereo unspecified)	-0.771% (inactive)	–
COC(=O)CCc1sc(Nc2ccc(Br)cc2)nc1-c1ccc(OC)cc1	-25.4% (inactive)	–
Cn1c(SCC(=O)NC2CCCCC2)nnc1-c1ccc(N)cc1	0.0296% (inactive)	–
Cc1cc(C)c[n+](-c2nc3ccccc3nc2[N-]S(=O)(=O)c2cccs2)c1	–	11.2 µM (active)
Cc1cccc(N=C2NC(=O)/C(=C/c3cn(C)c4ccccc34)S2)c1	–	15.8 µM (active)
CCCCC(=O)N(c1ccc(OC)cc1)C1C=CS(=O)(=O)C1 (stereo unspecified)	-1.73% (inactive)	–
COc1ccccc1C(=O)NN1C(=O)C2C3C=CC(O3)C2C1=O (stereo unspecified)	4.73% (inactive)	–
CC1CN(S(=O)(=O)c2ccccc2)C(C)CN1S(=O)(=O)c1ccccc1 (stereo unspecified)	7.74% (inactive)	–
CN(c1ccc2nc3ccccc3c(=O)n2n1)C1CCCCC1	-12.9% (inactive)	–

SMILES	activity, positive = growth rescue	Potency
CN(CC(=O)Nc1ccc(S(=O)(=O)N2CCCC2)cc1)Cc1ccc(Cl)c(Cl)c1	-24.7% (inactive)	–
Cc1ccc(N=C2NC(=O)/C(=C/C=C/c3ccco3)S2)cc1C	-2.44% (inactive)	–
CCOC(=O)c1nn(-c2ccccc2F)c2nc(Nc3ccccc3)cc(=O)n12	19.8% (inactive)	–
COc1ccc(NC(=O)C(=O)NCC(c2ccco2)N2CCc3ccccc3C2)cc1 (stereo unspecified)	-16.8% (inactive)	–
COc1cc(C(=O)N/C(=C\c2cn(C)c3ccccc23)C(=O)N2CCOCC2)cc(OC)c1OC	-0.452% (inactive)	–
Cc1ccc(C(=O)COC(=O)CCN2C(=O)C3C4CCC(C4)C3C2=O)cc1C (stereo unspecified)	-3.46% (inactive)	–
O=C(NCCCn1ccnc1)C(=O)NCC1OCCN1S(=O)(=O)c1cc(F)ccc1F (stereo unspecified)	0.943% (inactive)	–
Nc1ccccc1SC(C[N+](=O)[O-])c1ccccc1 (stereo unspecified)	-17.8% (inactive)	–
Cc1nc2c(C(=O)NCc3cccs3)cnn2c(C)c1Cc1ccc(F)cc1	8.47% (inactive)	–
CCc1ccccc1N1C(=O)C2C3CC(=O)C(c4ccccc43)C2C1=O (stereo unspecified)	-0.753% (inactive)	–
O=C(CNC(=O)C12CC3CC(CC(C3)C1)C2)OCC(=O)N1CCCCC1	3.92% (inactive)	–
CSc1nc(-c2ccco2)nn1C(=O)c1ccccc1Cl	-2.37% (inactive)	–
CCOC(=O)N1CCN(C(c2cccnc2)c2ccc3cccnc3c2O)CC1 (stereo unspecified)	–	11.2 µM (active)
Cc1nn2c(c1-c1ccccc1)N=C(c1ccco1)CC2c1ccccc1 (stereo unspecified)	-7.14% (inactive)	–
S=c1[nH]c(-c2cccs2)cn1-c1ccccc1	–	11.2 µM (active)
CCC(C)NC(=O)C1CCCN(C(=O)NC2CCCCC2)C1 (stereo unspecified)	2.48% (inactive)	–
CCc1ccc(-c2nn(-c3ccccc3)cc2CSC(=N)N)cc1	14.6% (inactive)	–
COc1ccc2cc(-c3[nH]ncc3CNCCn3nc(C)cc3C)ccc2c1	0.222% (inactive)	–
COC(=O)c1ccc(NC(=O)CN(c2ccc(C)cc2)S(=O)(=O)c2c(C)n[nH]c2C)cc1	-1.77% (inactive)	–
C=CCn1c(-c2sc(-c3ccccc3)nc2C)n[nH]c1=S	5.03% (inactive)	–
COc1ccc(CCN2CC(C(=O)NCCN3CCNC3=O)CCC2=O)cc1 (stereo unspecified)	-2.52% (inactive)	–
Cc1[nH]n(-c2ccccc2)c(=O)c1/C=N/NC(=O)c1ccoc1C	–	2.51 µM (active)
CC(C#N)(NC(=O)CN1CCN(S(=O)(=O)c2cc(C(F)(F)F)ccc2Cl)CC1)C1CC1 (stereo unspecified)	7.04% (inactive)	–
O=C(NN1C(=O)C2C3C=CC(C3)C2C1=O)c1ccco1 (stereo unspecified)	15% (inactive)	–

SMILES	activity, positive = growth rescue	Potency
CCC(=O)Nc1c(C)n[nH]c1C	–	10 µM (active)
CC1CN(C(=S)SCC(=O)c2ccccc2)CC(C)O1 (stereo unspecified)	–	10 µM (active)
C/C(=N\NC(=O)c1cccc([N+](=O)[O-])c1)c1cccnc1	1.13% (inactive)	–
Cc1ccc(N2C(=O)S/C(=C/c3cn(C)c4ccccc34)C2=O)cc1	-0.142% (inactive)	–
Cc1ccc(SCc2c(C(=O)N/N=C/C3CC=CCC3)nnn2-c2nonc2N)cc1 (stereo unspecified)	0.713% (inactive)	–
CCc1ccccc1NC(=O)CN(C)S(=O)(=O)c1ccc2c(c1)c(=O)n(C)c(=O)n2C	7.46% (inactive)	–
CN(C)C(=O)N1CCNCC1	0.248% (inactive)	–
COc1ccc(-c2cc(=O)oc3cc(OC(C)C(=O)NCC4CCC(C(=O)O)CC4)ccc23)cc1 (stereo unspecified)	-11% (inactive)	–
O=C(CCN1C(=O)C2C3C=CC(C3)C2C1=O)Oc1ccc2ccccc2c1 (stereo unspecified)	0.162% (inactive)	–
Cc1sc(NC(=O)C2=COCCO2)c(C#N)c1C	2.2% (inactive)	–
CCC(=O)Nc1nc(OC)cc(OC)n1	1.15% (inactive)	–
CCN(CC)c1ccc(/C=N/NC(=O)c2cnccn2)c(O)c1	4.67% (inactive)	–
CCOC(=O)C1CCN(S(=O)(=O)c2c(C)noc2C)CC1	-1.04% (inactive)	–
COc1ccc(/C=N/NC(=O)c2ccncc2)cc1CN1CCCc2ccccc21	0.0683% (inactive)	–
Cc1ccc(OCCC(=O)Nc2ccc(S(=O)(=O)Nc3nccs3)cc2)cc1	0.527% (inactive)	–
O.O.O.O=S(=O)([O-])OC[C@H]1O[C@@H](O[C@]2(COS(=O)(=O)[O-])O[C@H](OS(=O)(=O)[O-])[C@@H](OS(=O)(=O)[O-])[C@@H]2OS(=O)(=O)[O-])[C@H](OS(=O)(=O)[O-])[C@@H](OS(=O)(=O)[O-])[C@@H]1OS(=O)(=O)[O-].[Al]	-2.8% (inactive)	–
COc1ccc(Br)cc1/C=N/NC(=O)c1cccc(S(=O)(=O)N2CCOCC2)c1	0.939% (inactive)	–
Cc1[nH]n(-c2ccc([N+](=O)[O-])cc2)c(=O)c1C=NCCN1CCN(C(=O)c2ccccc2F)CC1	-15% (inactive)	–
CCOC(=O)[C@@H]1[C@H]2COc3cc(OC)ccc3[C@H]2N2C(=O)N(c3ccc(F)cc3)C(=O)[C@]12C	8.51% (inactive)	–
Cc1cc(NC(=O)CS(=O)(=O)c2cn(C)c3ccccc23)no1	4.32% (inactive)	–
CC(C)c1c(C(=O)N/N=C/c2ccccc2C(=O)O)nnn1-c1nonc1N	–	5.01 µM (active)
CCCCNS(=O)(=O)CCNCc1ccccc1OC	9.04% (inactive)	–
CCCCNc1nc2ccccc2nc1NS(=O)(=O)c1cccs1	-1.16% (inactive)	–
COc1ccc(CNC(=O)c2c[nH]c3c(OC)cc(OC)cc3c2=O)cc1	2.43% (inactive)	–
